Screening results: PubChem, several laboratories
PfHsp40 rescue = rescue of PfHsp40-mediated yeast toxicity; S. cerevisiae expressing PfHsp40, growth rescue, ATP luminescence; growth rescue, % at 12.5 µM; 340,000 tested, 0.68% active; AID 504582; in the data active means growth rescue above about 28%, passing the limit was not always enough; inconclusive means no clear call, values can overlap the other calls;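 further: yeast W303a lacking pdr1 and pdr3 grown in galactose medium; growth measured after three days at 30 °C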
PrP UTR inh = inhibition of PrP 5' UTR reporter expression | 340,000 tested, 0.35% active | inhibition, % (test concentration not listed) | cell-based PrP 5' UTR mRNA reporter, plate reader | AID 488862; in the data active means inhibition above about 52%; further: 0 = median of the neutral control wells
Y pestis TopoI = inhibitors of Yersinia pestis topoisomerase I | Y. pestis Topo-I cleavage product accumulation, plate reader | activity, % at 10 µM | 360,000 tested, 0.064% active | AID 504884; in the data active means activity above about 50%, passing the limit was not always enough; inconclusive means no clear call, values can overlap the other calls
PrPC TRFRET = inhibitors of human cell surface prion protein PrPC; P04156; TR-FRET read-out; inhibition, % at 13.8 µM; 370,000 tested, 0.43% active; in the data active means inhibition above about 24%; further: 0% = median of the test wells and 100% = reference compound wells
PriA SSB inh = inhibitors of Klebsiella pneumoniae PriA binding to SSB C-terminal tail; 430,000 tested, 0.6% active; AlphaScreen SSBct-PriA binding, biotinylated peptide; inhibition, % at 33 µM; in the data active means inhibition mostly above about 37%, no sharp cut-off; inactive means mostly below about 20%;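 further: plate controls were negative control peptide for no effect and reference peptide for full effect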
BJeLR viability = kills HRASV12-expressing BJeLR cells. 300,000 tested, 0.17% active. BJeLR (HRASV12) viability, CellTiter-Glo ATP luminescence, 48 h. inhibition, % (concentration not given with the values). AID 1554; in the data active means inhibition above about 50%; inconclusive means no clear call, values can overlap the other calls
The depositor's hits bear a star; u = inconclusive; x = no result given. An excerpt weighted towards active compounds, which were near 1.7% of everything screened.

SMILES | PfHsp40 rescue | PrP UTR inh | Y pestis TopoI | PrPC TRFRET | PriA SSB inh | BJeLR viability
C[C@H](C[C@H](O)[C@H]1OC1(C)C)C1=C2C[C@H](O)C3[C@@]4(C)CCC(=O)C(C)(C)C4CC[C@]3(C)[C@@]2(C)CC1 (stereo not given in full) | 40* | -4 | 16 | -1 | 17 | x
Cc1ccc2nc(Cl)c3nnnn3c2c1 | 85* | -2 | -1 | x | -8 | 24
COc1ccc(S(=O)(=O)CC(=O)Nc2nc(-c3ccccn3)cs2)cc1 | x | x | x | x | 88* | x
C=CCn1c(SCc2c(C)noc2C)nc2cc(C(=O)O)ccc2c1=O | -1 | -18 | -3 | 5 | -12 | -5
O=[N+]([O-])c1ccc(N2CCNCC2)cc1N1CCCC1 | x | x | x | x | 62* | x
Cc1ccc(NC(=O)N(CCCN2CCOCC2)Cc2cccs2)cc1C | 1 | 4 | 2 | -6 | 92* | -4
Cc1c(Cl)cccc1NC(=S)NCCC(C)C | 0 | -3 | -10 | -5 | -19 | 2
Cc1nnsc1C(=O)Nc1nc(-c2ccccn2)cs1 | x | x | x | x | 136* | x
C=CCN1C(=O)C(C)(C)COc2ccc(NC(=O)c3cc4ccccc4oc3=O)cc21 | x | x | x | x | 18 | x
CCCC12CN3CC(CCC)(CN(C1)C3c1ccccn1)C2=O (stereo not given) | 0 | -3 | -4 | 1 | 58* | 1
Cc1cc2cc(C(c3nnnn3Cc3ccccc3)N3CCc4ccccc43)c(=O)[nH]c2cc1C (stereo not given) | 1 | -18 | 6 | -1 | -20 | -6
CCCOC(=O)c1ccc(NC(=O)CC(C)(C)C)cc1 | 52* | -116 | 6 | 11 | -13 | -5
CC(=O)NC(=S)Nc1ccc(NC(=O)COc2ccc(C(C)C)cc2)cc1 | 2 | -26 | 22 | 9 | 0 | -5
Cc1cccc(CSc2nnnn2-c2ccccc2)c1 | 33* | -2 | 12 | 6 | -64 | -5
CC(O)(CNC(=O)c1cncc(Br)c1)c1ccc2c(c1)OCO2 (stereo not given) | x | x | x | x | 9 | x
COc1ccc(C)cc1NC(=O)NNC(=O)c1cc2ccccc2cc1O | 1 | -26 | 1 | 2 | -15 | -11
O=C(Cc1ccccc1F)N1CCN(c2ccc(-c3ccccn3)nn2)CC1 | x | x | x | x | 34 | x
O=C(CN1C(=O)CCC1=O)N1CCOC2(CCOCC2)C1 | x | x | x | x | -11 | x
CN1c2ccccc2C(C)(C)C12C=Nc1c(cc(N3CCOCC3)c3ccccc13)O2 (stereo not given) | -2 | -16 | -8 | -16 | -2 | 13
CC/C(=N\Nc1ccc([N+](=O)[O-])cc1)c1ccccc1 | 430* | -6 | -10 | x | x | -7
Cc1cccc(C(=O)NC(=S)NNC(=O)c2ccccc2Cl)c1 | 64* | -11 | -1 | 8 | -13 | 4
CCc1cccc(Nc2c([N+](=O)[O-])cc(C(=O)N3CC(=O)Nc4ccccc43)cc2[N+](=O)[O-])c1 | 0 | -10 | 32 | -7 | 48* | -1
COc1ccc(CN2CCN(C(=O)C3CC(=O)N(C4CCCCCC4)C3)CC2)c(OC)c1OC (stereo not given) | 5 | -5 | 74* | 6 | -7 | -8
Cc1ccccc1C(=O)NNC(=S)NC(=O)c1ccc(Cl)cc1Cl | 395* | -32 | -9 | 1 | -15 | -3
O=[N+]([O-])c1cc(CN2CCCC2)c2cccnc2c1O | 11 | -11 | 5 | x | 90* | x
SMILES | PfHsp40 rescue | PrP UTR inh | Y pestis TopoI | PrPC TRFRET | PriA SSB inh | BJeLR viability
COc1cc(C(=O)Oc2c(CN3CCOCC3)cc(Cl)c3cccnc23)cc(OC)c1OC | -1 | 25 | 31 | x | 87* | 18
COc1cccc(N2C(=S)N(c3ccc(Cl)cc3)C3CS(=O)(=O)CC32)c1 (stereo not given) | x | x | x | x | 4 | x
CCn1nc(C)cc1C(=O)NCc1ccc(F)cc1F | x | x | x | x | -3 | x
O=C(CN1CCCc2ccccc21)N/N=C\C=C/c1ccccc1 | x | x | x | x | 39* | x
COc1cc(C2SCC(=O)N2CCN2CCCCC2)ccc1O (stereo not given) | 0 | -16 | 4 | -5 | -14 | 7
Cc1ccc(C2(c3ccc(C)cc3)CC2C(=O)Nc2ccc([N+](=O)[O-])cc2O)cc1 (stereo not given) | 273* | -22 | -35 | 5 | 10 | 28
O=C(O)C[C@H](O)C[C@H](O)/C=C/c1c(C2CC2)nc2ccccc2c1-c1ccc(F)cc1 | x | x | x | x | x | 53*
Cn1c(=O)cc(OCC(=O)N2CCN(c3cccc(C(F)(F)F)c3)CC2)c2ccccc21 | 48* | 6 | 12 | -3 | -8 | -13
Nc1nnc2n1CCS2 | x | x | x | x | -17 | x
O=C(CN1CCCc2ccccc21)N/N=C/c1c(O)ccc2ccccc12 | 179* | -14 | -14 | 2 | x | 4
Cc1ccc(S(=O)(=O)N(C)c2c(C)ccc(S(=O)(=O)Nc3ccncc3)c2C)cc1 | -2 | -3 | 4 | 4 | 4 | -5
Cc1ccc(SCCC(=O)Nc2ccc3sccc3c2)cc1 | x | x | x | x | -14 | x
Cn1c(=O)c2[nH]c(CNc3ccc(C(=O)O)cc3)nc2n(C)c1=O | -1 | -15 | -4 | 8 | 72* | 4
CCn1c(SCC(=O)Nc2ccc(NC(C)=O)cc2)nc2c([nH]c3ccccc32)c1=O | 41* | -8 | 4 | 0 | 2 | -4
O=C(O)CCC(=NNc1ccc([N+](=O)[O-])cc1)c1ccccc1 | x | x | x | x | 3 | x
O=C(NCCn1nc(-c2ccccn2)cc1C1CC1)C1(c2ccccc2)CCOCC1 | x | x | x | x | 4 | x
Cc1ccccc1C(=O)Nc1ccc(-c2ccc3nnc(-c4ccccn4)n3n2)cc1 | x | x | x | x | 70* | x
Cc1ccccc1C(=O)N1CCN(c2nc(-c3ccccc3)c3cc(Br)ccc3n2)CC1 | x | x | x | x | -3 | x
COC(=O)[C@@H]1Cc2c([nH]c3ccccc23)C(C)(C)N1C(=O)CCl | 0 | -11 | -6 | 6 | -14 | 91*
CC(=O)c1c(C)nc2ccc(Br)cc2c1-c1ccccc1 | 3 | -5 | 9 | 4 | -18 | -8
Cc1ccccc1OCC(=O)Nc1ccccc1N1CCCCC1 | 0 | -33 | 55* | 6 | -35 | -11
COCCN1CCC(CNC(=O)Cc2ccc(-c3ccccc3)cc2)CC1 | x | x | x | x | 6 | x
CCC(C)c1ccc(C(C)NC(=S)NC2CCCCC2)cc1 (stereo not given) | -1 | -22 | 31 | 15 | -16 | -8
COc1ccc(Nc2nc(NCCN3CCOCC3)nc(N)c2[N+](=O)[O-])cc1 | x | x | x | x | -10 | x
CCc1ccc(Nc2c([N+](=O)[O-])c(=O)oc3ccccc23)cc1 | 116* | -39 | 1 | 0 | -7 | 5
COc1ccc(NC(=O)Nc2nccn(-c3cccc(Cl)c3)c2=O)cc1OC | x | x | x | x | -7 | x
Cc1cc(C)n(-c2nc(CCNC(=O)CN(C)S(C)(=O)=O)cs2)n1 | x | x | x | x | -10 | x
COC(=O)c1ccc(NC(=O)Cn2nc3ccc(SCc4ccc(Cl)cc4)nn3c2=O)cc1 | x | x | x | x | -18 | x
